Experimental findings from PubChem BioAssay AID430 (Sanford-Burnham Center for Chemical Genomics, 2006) are described below.

SMILES strings stand for the structures. In all, about 63,000 compounds went through this assay and about 1,100 (1.7%) were called active. The sample as a whole holds a higher share of actives than the screen did. Entries with a potency or affinity are not part of this list. Values without a mark were called inactive. Cut-off read from the data, not from the text of the source: active = cytotoxicity above about 50%; inactive = the rest.

The nature of this test: HPDE-C7 pancreatic duct cell viability loss – fluorescence, HTS (AID 430).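 Note: cells exposed to compound for 48 hours before viability readout; 0% = vehicle and 100% = reference cytotoxic drug.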 The following applies: HPDE-C7 pancreatic duct cells viability, at 10 µM, stronger effect = higher value.
With `COc1cc(S(=O)(=O)N(Cc2cccnc2)Cc2ccco2)ccc1-n1cnnn1`, the cytotoxicity is -4.3%. Turning to `O=C(c1ccccc1)c1coc2ccc(O)c(Cl)c12`, the cytotoxicity is -4.8%. In the case of `CCOC(=O)c1c(C)oc2c1c1c(c3ccccc32)OCN(Cc2cccnc2)C1` it was 2.1%; in that of `COc1cccc(C(=O)N(CN2CCCC2=O)c2ccccc2OC)c1`, -0.2%; in that of `CCCCN1C(=O)C(O)(CC(=O)c2c(C)n[nH]c2C)c2cc(Br)ccc21` (stereo unspecified), 7.7%. The same measure for `Clc1cc(Cl)c2nc(N3CCCCC3)sc2c1`: -1.2%; for `CCOC(=O)c1ccc(NC(=O)C23CCC(C)(C(=O)O2)C3(C)C)cc1` (stereo unspecified): -7.6%. The same measure for `CCCc1[nH]nc2c1C1(C(=O)N(C(C)C)c3ccccc31)C(C#N)=C(N)O2` (stereo unspecified): -41.8%; for `COc1ccc(OC)c(NC(=O)CN(c2ccc(C)cc2)S(=O)(=O)c2c(C)noc2C)c1`: 4.3%. Regarding `Cc1ccc(C)c(N2CCN(C(c3ccncc3)c3nnnn3Cc3ccccc3)CC2)c1` (stereo unspecified), the cytotoxicity was 27.4%.

Take `COCCNC(=O)C1CC(c2cccc(OC)c2)=NO1` (stereo unspecified): the cytotoxicity was -6.9%. In the case of `Cc1ccc2nc(Nc3nc(=O)c4ccccc4n3C)nc(C)c2c1` it was 13.7%; in that of `CN(C)c1ccc(-c2nn3c(-c4ccc(Cl)cc4Cl)nnc3s2)cc1`, 60.2% (active). `Cc1nc(Nc2nc(-c3ccccc3)cc(=O)[nH]2)nc2ccccc12`: the cytotoxicity was 52.3% (active).

On to `COC(=O)Cc1cc(=O)n(-c2nc3ccccc3s2)[nH]1`, for which the cytotoxicity is 74.2% (active). The same measure for `COc1ccc(CNc2nc3c(c(=O)n(Cc4ccc(Cl)cc4)c(=O)n3C)n2C)cc1`: 26.6%; for `COCc1cc(=O)[nH]c(Nc2nc3ccc(C)cc3o2)n1`: 51.7% (active).

With `O=C(O)C1CCN(c2nc(-c3ccccc3)nc3c2oc2ccccc23)CC1`, the cytotoxicity was 23.4%. In the case of `CCOC(=O)N1CCN(C(=O)c2cn(-c3ccc(C)c(C)c3)c(=O)c3ccccc23)CC1`, the cytotoxicity was -9.4%. The same measure for `CCOC(=O)N1CCN(CC(=O)Nc2c(C(=O)OC)[nH]c3cccc(Cl)c23)CC1`: -17.3%.

In the case of `O=C(Cn1cnc2ccccc2c1=O)OCC(=O)c1ccc2c(c1)OCCO2`, the cytotoxicity is 3%.

As to `CCOc1ccc(S(=O)(=O)Nc2cccnc2)cc1`, the cytotoxicity was -3.5%.

Turning to `O=C(CSc1nc2cc(Cl)ccc2s1)N1CCN(C(=O)c2ccco2)CC1`, the cytotoxicity is -2.2%. The same measure for `C=CCNC(=O)c1sc(=S)n(-c2ccc(C(=O)OCC)cc2)c1N`: 2.1%; for `O=C(NCC(F)(F)F)Nc1nnc(C(F)(F)F)s1`: 12.3%.

`CCC(C)(NC(=O)c1ccc(=O)[nH]c1)C(=O)NC1CCCC1` (stereo unspecified): the cytotoxicity was -7%. In the case of `COc1cc(-c2cc(OC)c3c(C)oc(C)c3c(=O)c2)ccc1O`, the cytotoxicity is 38%. In the case of `CCOc1ccc(C(=O)N2CCc3cc(OC)c(OC)cc3C2)cc1OCC` it was 18.6%; in that of `N#CC1=C(N)S[C@H](C(=O)C23CC4CC(CC(C4)C2)C3)[C@H]1c1ccncc1`, -14.7%; in that of `Cc1ccc2[nH]c3c(c2c1)CN(C(=O)CN1CCN(c2ccccc2)CC1)CC3`, 26.1%. With `Cc1cccc(-c2nnc3n2N=C(c2ccccc2Br)CS3)c1`, the cytotoxicity was 15%. Turning to `CCN(c1cccc(C(F)(F)F)c1)S(=O)(=O)c1ccc2c(c1)CCN2C(C)=O`, the cytotoxicity is 59.5% (active). In the case of `COc1ccccc1NC(=O)c1cc(Sc2nncn2C)nc2ccccc12` it was 4.7%; in that of `COCCN1Cc2cccc(C(=O)NCc3ccc4c(c3)OCO4)c2C1=O`, -2.7%; in that of `Cc1ccccc1CSc1ncc(C#N)c(N)n1`, -10.1%. In the case of `COc1ccc(O)c(-c2cc(-c3cccs3)[nH]n2)c1`, the cytotoxicity was 26.9%. In the case of `Cc1cc(-c2csc(N)n2)c(C)n1CCc1ccccc1`, the cytotoxicity was 78.3% (active). The same measure for `CC1=C(C#N)C(c2cn(-c3ccccc3)nc2-c2cccs2)C(C#N)=C(C)N1`: 41.2%. Take `O=C(Nc1ccc(N2CCOCC2)c(Cl)c1)c1ccco1`: the cytotoxicity is -5.7%. For the molecule `CN(C)C(=O)c1nc(C#N)c(N(C)C)o1`, the cytotoxicity is 8.3%. With `COc1ccc(CCNC(=O)C2CCCN(C(=O)N(C)C)C2)c(OC)c1` (stereo unspecified), the cytotoxicity was -5.4%.

As to `CCCN1Cc2cccc(C(N)=O)c2C1=O`, the cytotoxicity was -14.7%.

Turning to `CCOC(=O)c1ccccc1NC(=O)Cn1c(-c2nonc2N)nc2ccccc21`, the cytotoxicity is 67.8% (active). For `Cc1ccc(-c2noc(CCC(=O)NCCCN3CCN(c4cccc(Cl)c4)CC3)n2)cc1`, the cytotoxicity was -6.5%.

In the case of `CCOC(=O)Cc1csc(NC(=O)CSc2ncnc3c2cnn3-c2ccc(OC)cc2)n1`, the cytotoxicity is -6.9%. In the case of `COc1ccc(Br)cc1C(=O)Nc1cccc(NC(=O)c2ccco2)c1` it was 42.6%; in that of `FC(F)(F)c1cccnc1N1CCN(c2ncnc3nc[nH]c23)CC1`, -5.7%; in that of `O=C(Nc1ccc(Cl)cn1)c1cccc(F)c1`, 53.4% (active). In the case of `CCn1c(=O)cc(OCC(=O)N2CCCC2)c2ccccc21` it was -3%. In the case of `Cc1cc(C2N=C(N)Nc3nc4ccccc4n32)c(C)n1-c1ccccc1Cl` (stereo unspecified) it was 2.7%; in that of `COc1cccc(OCc2nnc(SCC(=O)OC3CCCCC3)n2C)c1`, -7.5%; in that of `c1ccc(-n2nnnc2Oc2ccc(-c3nnco3)cc2)cc1`, -4.8%.

For the molecule `CCN(CCNC(=O)C1CCCN(Cc2nc(-c3ccc(OC)cc3)oc2C)C1)c1ccccc1` (stereo unspecified), the cytotoxicity was 67.8% (active). As to `COc1ccccc1N1CC(C(=O)OCC(=O)c2ccc(F)cc2)CC1=O` (stereo unspecified), the cytotoxicity was -16.4%. In the case of `COc1ccc(NS(=O)(=O)c2ccc3oc4ccccc4c3c2)cn1` it was 25.3%; in that of `CCc1nc(N2CCOCC2)c(C#N)c2c1CCCC2`, 7.3%; in that of `CCOC(=O)Cc1csc(NS(=O)(=O)c2ccc3c4c(cccc24)C(=O)N3CC)n1`, 8.7%. In the case of `COc1ccc(-c2cnc(SCC(=O)Nc3cc(C)on3)n2Cc2ccco2)cc1` it was -8.9%; in that of `COCCOC(=O)c1[nH]c2c(c1C)C(=O)CC(c1ccccc1)C2` (stereo unspecified), 50.6% (active).

With `CCOc1cc(S(=O)(=O)NCC2OCCc3ccccc32)c(OCC)cc1-n1cnnn1` (stereo unspecified), the cytotoxicity is 2.3%.

As to `COCCN(CCOC)S(=O)(=O)c1ccc(C(=O)Nc2nnc(C)o2)cc1`, the cytotoxicity is -6.2%. The same measure for `COc1ccccc1-c1cc(C(=O)Nc2ccc(F)cc2F)no1`: -11.9%. In the case of `Cc1ccc(C2C3CN(C(C)C)CC=C3C(C#N)=C(N)C2(C#N)C#N)cc1` (stereo unspecified) it was -0.7%; in that of `COc1ccc(-c2nc(C#N)c(NCCCN3CCOCC3)o2)cc1`, -6.6%; in that of `Cc1ccc(-c2nnn(CC(=O)N(c3ccccc3)C(C(=O)NC3CCCC3)c3ccco3)n2)o1` (stereo unspecified), -1%. The same measure for `O=C1c2ccccc2NC(c2ccc(F)cc2)N1Cc1ccco1` (stereo unspecified): 1.1%.

For the molecule `COc1ccc(-c2cc(C(F)(F)F)nc(SCCC(=O)NCc3ccco3)n2)cc1`, the cytotoxicity is -3.2%. In the case of `Cc1cccc(N2CCN(C(=O)c3ccncc3)CC2)c1C` it was 34.4%; in that of `Clc1c(CSc2nc3ccccc3o2)nc2sccn12`, 13.8%. Consider `CCN(CC)CCCNC(=O)C1CCN(C(=O)c2cc3sccc3n2Cc2ccc(F)cc2)CC1`, for which the cytotoxicity was 20.7%. The same measure for `CCN(C(C)=O)c1nnc(CSc2nc3ccccc3s2)s1`: 12.1%. For the molecule `Cc1cc(=O)c2ccccc2[nH]1`, the cytotoxicity is -8.3%. The same measure for `CCOC(=O)C1CCCN(CC(=O)Nc2c(C(=O)OC)[nH]c3ccc(C)cc23)C1` (stereo unspecified): -8.3%; for `CCCn1nnc(NC(=O)COc2ccc(Cl)cc2)n1`: -10.6%. In the case of `O=C(CSc1n[nH]c(-c2ccccc2O)n1)N1CCCc2ccccc21` it was 2.3%.

Regarding `c1ccc2c(Cn3ccnc3)c[nH]c2c1`, the cytotoxicity is -14%. As for `O=C(OCc1cc(-c2ccccc2)no1)c1ccc2ccccc2n1`, the cytotoxicity is -17.4%. The same measure for `CCN(CC)c1ccc(NC(=O)c2c(OC)cccc2OC)c(C)c1`: 0.4%. The same measure for `CCn1c2ccccc2c2cc(NC(=O)CSc3nnc(-c4ccccc4OC)n3N)ccc21`: 57.2% (active); for `Cc1cccc(OCC(O)Cn2c(-n3nc(C)cc3C)nc3c2c(=O)[nH]c(=O)n3C)c1` (stereo unspecified): -2.9%.

Regarding `CN1CCN(c2nc(-c3ccccc3)nc3c2oc2ccccc23)CC1`, the cytotoxicity was -10%. The same measure for `Cc1ccc(NC(=O)CC(O)(C(F)(F)F)C(F)(F)F)c(Br)c1`: -3.8%. Consider `COc1ccc(CN(C(=O)CSc2nnc(-c3ccc(F)cc3)o2)c2ccc(F)cc2)cc1`, for which the cytotoxicity is 3%. In the case of `O=C(Nc1c2c(nn1-c1ccc(F)cc1)CSC2)c1ccc(S(=O)(=O)N2CCOCC2)cc1` it was -9.4%; in that of `CC(C)c1nnc(NC(=O)Cc2cccs2)s1`, 1.9%; in that of `CCc1nc(NC2CCCCC2)c(C#N)c2c1COC(C)(C)C2`, 63.4% (active). In the case of `CCOc1ccccc1NC(=O)CSc1nccn1-c1ccccc1` it was -12.5%; in that of `COc1ccc(N2CCN(C(=O)c3ccc(-n4nc(C)cc4C)cc3)CC2)cc1`, -4.7%; in that of `CCN(CC)CCCN1C(=O)C(=O)/C(=C(/O)c2ccc(OC)c(Cl)c2)C1c1ccco1` (stereo unspecified), 4.6%. In the case of `O=C(Nc1ccc(-c2nc3ccccc3o2)cc1)C1CCCO1` (stereo unspecified) it was 2.5%; in that of `CC1(C)Cc2c(C#N)c(SCC(=O)c3ccccc3)nc(N3CCOCC3)c2CO1`, -5.6%.

Turning to `O=C1CC(c2cccs2)c2cc3c(cc2N1)OCO3` (stereo unspecified), the cytotoxicity is 1%. Take `O=C(OCc1cc2ccccc2[nH]c1=O)c1ccco1`: the cytotoxicity was 20.9%. In the case of `O=C1CC(N2CCN(c3nc4ccccc4s3)CC2)C(=O)N1Cc1cccs1` (stereo unspecified) it was 12.3%; in that of `COc1ccc(C(=O)OCn2nnc3ccccc3c2=O)cc1OC`, 6.3%. In the case of `CCc1c(C)nc2ncnn2c1NCCc1ccc(OC)c(OC)c1` it was 4.7%.
